AHR activator = activates the human aryl hydrocarbon receptor; P35869; AHR-responsive luciferase reporter cells, luminescence; activation, % at 5 µM; actives 2.5% (n = 320,000); AID 2796; in the data active = activation above about 47%
A3A deaminase = human APOBEC3A DNA deaminase inhibition. actives 0.41% (n = 330,000). inhibition, % at 20 µM. recombinant A3A, FAM/TAMRA ssDNA deamination fluorescence. P31941;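 active = at least 40% inhibition at 20 µM here, with at most 30% in a related deaminase screen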
NTR1 ag = agonists of human neurotensin receptor NTR1; activation, % at 20 µM; NTR1-U2OS beta-arrestin-GFP spot imaging, agonist mode; P30989; actives 0.17% (n = 330,000);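 active = activation at or above 40% of the spot to cytoplasm intensity ratio, with at least 20 cells analyzed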
A3G deaminase = APOBEC3G (human) deaminase inhibition. Q9HC16. recombinant A3G, ssDNA deamination FAM/TAMRA fluorescence. inhibition, % at 20 µM. actives 0.28% (n = 330,000). AID 493012;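 active = inhibition of at least 40% at 20 µM, with no more than 30% in the related APOBEC3A deaminase screen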
Each line names hits and unclear results; the compound was inactive in the other large screens. Sampled rows, rich in hits. Any-hit rate of the full collection: about 3.2%.

COc1ccc([C@H]2CC(=O)C=C(/C=C/c3ccccc3)C2)cc1OC	none
CC(C(N)=O)N1C(=O)NC2(CCCc3ccccc32)C1=O (stereo not drawn)	none
CN1CCN(NC(=O)c2ccc(Br)s2)CC1	none
CCc1cc(C(=O)N2CCCC(CCC(=O)NCc3cccc(OC)c3)C2)no1 (stereo not drawn)	none
O=C(c1ccc(S(=O)(=O)Nc2cccc(C(F)(F)F)c2)cc1)N1CCN(c2ccccc2O)CC1	none
CCN(CC)c1ccc(NC(=O)/C=C/c2cc(Br)ccc2OC)cc1	AHR activator 55
COc1cc(NC(=O)CSc2nnnn2Cc2ccc3c(c2)OCO3)cc(OC)c1	AHR activator 71
Cc1csc(NC(=O)c2ccc(C(=O)Nc3nc(C)cs3)cc2)n1	none
O=C(NCCc1ccccc1)C1CCCN(c2cnccn2)C1 (stereo not drawn)	AHR activator 64
COc1ccc(OC)c(/C=N/NC(=O)c2cc3c(OC)cc(OC)cc3[nH]2)c1	AHR activator 56
OCCNc1nc(Nc2ccc(Cl)cc2)nc(N2CCCC2)n1	none
Cc1ccc(C)c(/C=N/n2cc(-c3ccccc3)[nH]c2=S)c1	AHR activator 61.7
O=C(CSc1nnc(SCc2cccc3ccccc23)s1)N=Nc1c(O)[nH]c2ccccc12	none (no result: A3A deaminase, NTR1 ag, A3G deaminase)
CN(C(=O)CC(NC(=O)c1ccccc1Cl)c1ccccc1)c1ccccc1 (stereo not drawn)	none
O=C(CCc1ccccc1)NCC1OCCc2ccccc21 (stereo not drawn)	none
Cn1c(CN2CCCCC2)nc2cc([N+](=O)[O-])ccc21	AHR activator 67.0
COc1ccccc1-c1nc(=S)c(C(C)=O)c(C)[nH]1	AHR activator 54
O=C(CSc1nnc(-c2ccncc2)n1Cc1ccco1)Nc1nc(-c2ccccc2)cs1	AHR activator 48
CCOc1ccc2nc(SC3CC(=O)N(c4ccccc4)C3=O)sc2c1 (stereo not drawn)	none
NC(=O)CCn1c(C(=O)c2cccc([N+](=O)[O-])c2)c2ccccc2[n+]1[O-]	AHR activator 57
c1ccc2sc(Nc3nc4cc5c(cc4s3)OCO5)nc2c1	AHR activator 137
Cc1nc2sccn2c1-c1nc(-c2cc3ccccc3o2)cs1	AHR activator 54
CCOc1ccc(N(C)S(=O)(=O)c2ccc3[nH]cc(C(=O)NCC4CCCO4)c(=O)c3c2)cc1 (stereo not drawn)	AHR activator 56
O=C(COC(=O)Cc1c(Cl)cccc1Cl)Nc1ccc(OC(F)(F)F)cc1	AHR activator 67
CN(C1CCCCC1)S(=O)(=O)c1ccc(-c2ccccn2)s1	none
O=C(CSc1nc2ccccc2s1)NNC(=S)Nc1ccc(Br)cc1	AHR activator 53
O=C(Nc1ccccc1)Nc1csc2ccccc12	AHR activator 61
Cc1ccc(/C=N\NC(=O)c2ccc3c(c2)OCO3)o1	none
Cc1cccc(NC(=O)c2cc([N+](=O)[O-])ccc2N2CCCCC2)n1	none
CC1=CC(C)C(/C=N/N=C(N)N)C(C)C1 (stereo not drawn)	none
COc1cccc(-n2c(SCC(=O)N3CCCCC3)nc3c([nH]c4ccccc43)c2=O)c1	none
Cc1ncc(CO)c(/C=N/NC(=S)Nc2cccc(Cl)c2)c1O	AHR activator 54
CC(C)n1c(NCc2nc3ccccc3n2C)nc2ccccc21	none
Cc1nc(SCC(=O)Nc2nccs2)c(C#N)c(C)c1C	AHR activator 64
Cc1cccc(NC(=O)c2ccc3ccccc3n2)c1C	AHR activator 58
Cc1ccc(NC(=O)CCCNC(=O)c2ccc(Cl)cc2)c(O)c1	AHR activator 60
O=C(Nc1nc(-c2nc3ccccc3s2)cs1)c1ccco1	none
CCOc1ccccc1NC(=O)c1cc(-c2ccccn2)nc2ccccc12	AHR activator 71
O=C(NCCNCCO)c1c(O)c2cccc3c2n(c1=O)CCC3	AHR activator 58
O=C(NNC1=Nc2ccccc2SC1)c1ccc(Cl)cc1	none
CC1Cc2ccccc2N1S(=O)(=O)c1cccc(C(=O)NCCCn2ccnc2)c1 (stereo not drawn)	none
Cc1ccc(C(=O)NCC(=O)OCC(=O)Nc2ccccc2C#N)s1	none
COc1ccc(NC(=O)c2ccc3c(c2)S(=O)(=O)c2ccccc2C3=O)cc1	none
N#CC1=C(N)Oc2c(ccc3ccccc23)C1c1ccsc1 (stereo not drawn)	AHR activator 59
OC1(c2cccc(C(F)(F)F)c2)CCN(c2ncnc3c2[nH]c2ccccc23)CC1	AHR activator 54
O=C(C1CCCO1)N1CCN(S(=O)(=O)c2ccc(Cl)cc2)CC1 (stereo not drawn)	none
Cc1ccnc(NC(=O)/C=C/c2ccccc2[N+](=O)[O-])c1	AHR activator 72
Nc1nc(-c2ccc(Cl)cc2)nn1C(=O)c1cccs1	none

Compound activity (PubChem BioAssay)
